Results filed as inconclusive are left out. Active and inactive are the calls of the source. The calls were made as follows, unless noted: active = hit-call score of the fitted dose curve at least 0.9, where 1 is the maximum; inactive = score below 0.9.
Tests used:
[1] = target: Estrogen-related receptor gamma (Homo sapiens) (UniProt P62508); assay: ATG_ERRg_TRANS: Attagene TRANS-FACTORIAL HepG2 Assay for human Estrogen-Related Receptor gamma (ERRg) (AID 2282977; active = hit-call score of the fitted dose curve at least 0.9, where 1 is the maximum;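 also: hits increase reporter signal over DMSO so potencies reflect activators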); settings: HepG2 Attagene TRANS reporter, ERRg transactivation
Chain of Estrogen-related receptor gamma (Homo sapiens) (P62508 whole entry, looked up, the tested form may be a part): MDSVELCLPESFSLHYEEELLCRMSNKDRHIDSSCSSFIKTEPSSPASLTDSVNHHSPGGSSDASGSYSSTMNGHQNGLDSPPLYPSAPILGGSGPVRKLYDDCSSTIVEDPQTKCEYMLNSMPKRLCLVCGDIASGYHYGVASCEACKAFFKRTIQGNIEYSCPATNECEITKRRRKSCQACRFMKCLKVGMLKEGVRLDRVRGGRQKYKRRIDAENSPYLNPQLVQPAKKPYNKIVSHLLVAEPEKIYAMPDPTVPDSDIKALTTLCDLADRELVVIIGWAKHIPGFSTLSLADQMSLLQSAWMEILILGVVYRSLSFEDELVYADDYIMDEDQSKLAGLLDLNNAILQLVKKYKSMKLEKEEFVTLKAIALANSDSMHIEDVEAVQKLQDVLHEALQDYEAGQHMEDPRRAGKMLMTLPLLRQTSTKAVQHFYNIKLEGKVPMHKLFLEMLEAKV
Summary of the method: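 Transfect HepG2 with multiple GAL4-UAS reporter transcription units; dose chemicals 24 h; isolate RNA, reverse-transcribe with oligo(dT), PCR-amplify, label with 6-FAM, digest with HpaI; size fragments by capillary electrophoresis. DMSO serves as negative control.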

[2] = target: Glucocorticoid receptor (Homo sapiens) (UniProt P04150); assay: ATG_GR_TRANS: Attagene TRANS-FACTORIAL HepG2 Assay for human Glucocorticoid Receptor (GR) (AID 2282978; active = hit-call score of the fitted dose curve at least 0.9, where 1 is the maximum;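 also: activators score as hits since higher reporter transcript over DMSO is fitted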); settings: HepG2 Attagene TRANS GR reporter, mRNA transcription
Chain of Glucocorticoid receptor (Homo sapiens) (P04150 whole entry, looked up, the tested form may be a part): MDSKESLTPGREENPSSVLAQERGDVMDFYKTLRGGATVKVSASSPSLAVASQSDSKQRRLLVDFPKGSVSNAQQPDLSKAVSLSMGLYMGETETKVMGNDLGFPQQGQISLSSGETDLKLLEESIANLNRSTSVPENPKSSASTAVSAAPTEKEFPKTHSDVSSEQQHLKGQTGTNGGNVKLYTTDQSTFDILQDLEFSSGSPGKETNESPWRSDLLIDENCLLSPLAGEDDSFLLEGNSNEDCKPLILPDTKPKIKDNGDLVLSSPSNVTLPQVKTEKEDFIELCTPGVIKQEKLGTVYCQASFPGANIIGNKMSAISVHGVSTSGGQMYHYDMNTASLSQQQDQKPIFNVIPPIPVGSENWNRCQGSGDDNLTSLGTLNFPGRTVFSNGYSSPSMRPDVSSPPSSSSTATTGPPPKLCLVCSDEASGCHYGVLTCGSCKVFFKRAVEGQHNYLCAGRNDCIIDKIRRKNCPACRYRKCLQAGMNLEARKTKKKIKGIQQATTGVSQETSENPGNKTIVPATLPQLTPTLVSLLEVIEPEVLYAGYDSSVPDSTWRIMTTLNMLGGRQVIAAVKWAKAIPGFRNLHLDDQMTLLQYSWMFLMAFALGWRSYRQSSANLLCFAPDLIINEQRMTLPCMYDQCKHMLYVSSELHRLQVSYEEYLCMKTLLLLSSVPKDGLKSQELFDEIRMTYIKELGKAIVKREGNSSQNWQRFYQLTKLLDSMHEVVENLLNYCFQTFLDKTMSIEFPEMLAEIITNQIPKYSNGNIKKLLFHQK
Summary of the method: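 Measurement of GAL4-UAS-driven reporter mRNA in human HepG2 liver cells 24 h post-dosing, using RT-PCR with fluorescent labelling and capillary electrophoresis; the transfected constructs report exogenous NR-GAL4 chimera activity, fitted upward against DMSO.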

[3] = target: Hepatocyte nuclear factor 4-alpha (Homo sapiens) (UniProt P41235); assay: ATG_HNF4a_TRANS: Attagene TRANS-FACTORIAL HepG2 Assay for human Hepatocyte Nuclear Factor 4 alpha (HNF4a) (AID 2282982; active = hit-call score of the fitted dose curve at least 0.9, where 1 is the maximum); settings: HepG2 HNF4a transactivation reporter, mRNA readout
Chain of Hepatocyte nuclear factor 4-alpha (Homo sapiens) (P41235 whole entry, looked up, the tested form may be a part): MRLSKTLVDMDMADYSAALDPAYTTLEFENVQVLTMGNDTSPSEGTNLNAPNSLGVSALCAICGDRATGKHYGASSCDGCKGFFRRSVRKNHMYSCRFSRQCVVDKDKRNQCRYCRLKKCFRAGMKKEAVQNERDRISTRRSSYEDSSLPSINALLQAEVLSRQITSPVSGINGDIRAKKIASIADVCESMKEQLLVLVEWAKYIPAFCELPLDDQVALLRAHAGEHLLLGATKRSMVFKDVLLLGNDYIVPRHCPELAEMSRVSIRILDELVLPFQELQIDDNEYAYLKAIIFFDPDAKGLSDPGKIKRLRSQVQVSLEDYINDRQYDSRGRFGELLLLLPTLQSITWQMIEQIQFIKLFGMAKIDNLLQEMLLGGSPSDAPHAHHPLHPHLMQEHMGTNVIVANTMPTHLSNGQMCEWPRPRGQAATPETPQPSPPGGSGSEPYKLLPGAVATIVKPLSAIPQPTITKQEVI
Summary of the method: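 Cells used were human HepG2, transiently carrying GAL4-UAS reporter units read out against exogenous NR-GAL4 chimeras. Reporter transcript levels after 24 h dosing were quantified by fluorescent RT-PCR and capillary electrophoresis.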

[4] = ATG_M_06_TRANS: Attagene TRANS-FACTORIAL HepG2 Assay for M06 Transcription Factor (Internal Marker) (AID 2282983; active = hit-call score of the fitted dose curve at least 0.9, where 1 is the maximum); settings: HepG2 Attagene TRANS M06 internal marker reporter
Summary of the method: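 Cells: HepG2, transient multi-reporter transfection. Exposure: 24 h. Detection: RT-PCR, 6-FAM labelling, HpaI digestion (2 h, 37 °C), capillary electrophoresis. Baseline: DMSO.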

[5] = ATG_M_32_TRANS: Attagene TRANS-FACTORIAL HepG2 Assay for M32 Transcription Factor (Internal Marker) (AID 2282984; active = hit-call score of the fitted dose curve at least 0.9, where 1 is the maximum;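 also: transcript level of a background control reporter unit measured by RT-PCR and capillary electrophoresis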); settings: HepG2 Attagene TRANS M32 internal marker reporter
Summary of the method: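 Human hepatoma HepG2, transient MRTU transfection, 24 h treatment. RNA → RT-PCR → fluorescent primer extension → HpaI digest (2 h, 37 C) → CE. Positive-direction fit vs DMSO.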

[6] = target: Nuclear receptor subfamily 4 group A member 2 (Homo sapiens) (UniProt P43354); assay: ATG_NURR1_TRANS: Attagene TRANS-FACTORIAL HepG2 Assay for human Nuclear Receptor Related Protein 1 (NURR1) (AID 2282985; active = hit-call score of the fitted dose curve at least 0.9, where 1 is the maximum); settings: HepG2 Attagene TRANS reporter, mRNA readout
Chain of Nuclear receptor subfamily 4 group A member 2 (Homo sapiens) (P43354 whole entry, looked up): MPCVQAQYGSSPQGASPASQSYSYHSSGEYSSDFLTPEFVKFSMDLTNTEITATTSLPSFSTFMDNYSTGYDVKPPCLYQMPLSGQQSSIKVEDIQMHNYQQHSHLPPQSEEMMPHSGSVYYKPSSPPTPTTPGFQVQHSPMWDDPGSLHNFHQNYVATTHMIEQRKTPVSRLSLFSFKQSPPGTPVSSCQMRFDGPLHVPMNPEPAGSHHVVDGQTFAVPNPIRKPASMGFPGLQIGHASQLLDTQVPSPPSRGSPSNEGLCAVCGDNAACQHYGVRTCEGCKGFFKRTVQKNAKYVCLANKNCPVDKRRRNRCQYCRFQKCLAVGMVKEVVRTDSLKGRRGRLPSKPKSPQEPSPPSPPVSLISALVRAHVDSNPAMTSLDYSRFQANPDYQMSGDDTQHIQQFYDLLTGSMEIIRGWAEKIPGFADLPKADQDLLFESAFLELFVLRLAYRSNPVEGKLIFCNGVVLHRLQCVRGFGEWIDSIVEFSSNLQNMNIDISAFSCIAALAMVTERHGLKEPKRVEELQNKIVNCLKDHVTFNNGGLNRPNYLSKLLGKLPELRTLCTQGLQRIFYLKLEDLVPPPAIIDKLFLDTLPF
Summary of the method: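 After 24 h chemical dosing, total RNA from transiently transfected HepG2 cells was reverse-transcribed and reporter cDNA PCR-amplified, FAM-labelled and analysed by capillary electrophoresis. Activity fitted in positive direction, DMSO as negative control.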

[7] = target: Transcriptional activator Myb (Homo sapiens) (UniProt P10242); assay: ATG_Myb_CIS: Attagene CIS-FACTORIAL HepG2 Assay for human Myeloblastosis (Myb) Proto-Oncogene Transcription Factor (AID 2282986); settings: HepG2 Attagene CIS-FACTORIAL Myb reporter transcription; actives raise or lower the signal
Chain of Transcriptional activator Myb (Homo sapiens) (P10242 whole entry, looked up): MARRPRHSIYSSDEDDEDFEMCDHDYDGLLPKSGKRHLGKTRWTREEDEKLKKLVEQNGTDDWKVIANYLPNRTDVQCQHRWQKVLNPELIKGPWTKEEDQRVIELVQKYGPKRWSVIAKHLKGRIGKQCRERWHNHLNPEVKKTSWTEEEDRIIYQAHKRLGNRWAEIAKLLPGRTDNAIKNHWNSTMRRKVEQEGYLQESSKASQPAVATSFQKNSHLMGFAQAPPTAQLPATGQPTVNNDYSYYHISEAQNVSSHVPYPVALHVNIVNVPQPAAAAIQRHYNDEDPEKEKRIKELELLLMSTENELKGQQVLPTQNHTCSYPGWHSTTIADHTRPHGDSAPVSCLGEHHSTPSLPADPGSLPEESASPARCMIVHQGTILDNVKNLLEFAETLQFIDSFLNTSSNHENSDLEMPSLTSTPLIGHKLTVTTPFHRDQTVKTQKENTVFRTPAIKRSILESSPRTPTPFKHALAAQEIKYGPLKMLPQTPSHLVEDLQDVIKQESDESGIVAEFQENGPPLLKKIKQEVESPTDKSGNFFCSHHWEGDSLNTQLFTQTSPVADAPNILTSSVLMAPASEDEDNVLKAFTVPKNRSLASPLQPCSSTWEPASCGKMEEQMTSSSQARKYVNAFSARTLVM
Summary of the method: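 Fluorescence signals from capillary electrophoresis of RT-PCR-amplified reporter cDNA give the read-out. Cells: HepG2 transfected with multiple cis-regulated reporter units. Exposure lasts 24 hours; DMSO defines baseline for gain or loss of signal.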

[8] = ATG_NFI_CIS: Attagene CIS-FACTORIAL HepG2 Assay for human Nuclear Factor I (NFI) (AID 2282989); settings: HepG2 cis-regulatory reporter, NFI response element transcription; actives raise or lower the signal
Summary of the method: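 Endogenous TF activity in HepG2 cells transiently transfected with cis-element-driven multiplexed reporter units, read 24 h after dosing. Reporter mRNA quantified by RT-PCR, 6-FAM labelling, HpaI digestion and capillary electrophoresis; bidirectional fit versus DMSO.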

[9] = target: Myc proto-oncogene protein (Homo sapiens) (UniProt P01106); assay: ATG_Myc_CIS: Attagene CIS-FACTORIAL HepG2 Assay for human Myelocytomatosis (Myc) Proto-Oncogene Transcription Factor (AID 2282990); settings: HepG2, Attagene cis-reporter transcription factor activity; actives raise or lower the signal
Chain of Myc proto-oncogene protein (Homo sapiens) (P01106 whole entry, looked up): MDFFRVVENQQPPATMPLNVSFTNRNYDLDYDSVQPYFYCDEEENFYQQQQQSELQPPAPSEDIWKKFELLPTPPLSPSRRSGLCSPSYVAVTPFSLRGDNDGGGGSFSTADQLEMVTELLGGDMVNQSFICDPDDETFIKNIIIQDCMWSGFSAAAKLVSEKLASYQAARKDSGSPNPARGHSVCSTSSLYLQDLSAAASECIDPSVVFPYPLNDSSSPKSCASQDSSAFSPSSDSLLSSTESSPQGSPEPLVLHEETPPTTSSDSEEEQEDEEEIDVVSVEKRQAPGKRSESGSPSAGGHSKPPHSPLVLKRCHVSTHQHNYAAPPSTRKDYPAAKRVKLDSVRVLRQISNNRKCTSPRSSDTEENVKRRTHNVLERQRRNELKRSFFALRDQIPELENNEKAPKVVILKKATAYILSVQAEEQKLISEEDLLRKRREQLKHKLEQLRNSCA
Summary of the method: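 HepG2 cells transiently transfected with multiple cis-promoter-driven reporter transcription units, so endogenous TF activity is read. After 24 h compound exposure, reporter mRNA was quantified by RT-PCR, 6-FAM labelling, HpaI digestion and capillary electrophoresis; bidirectional fit versus DMSO.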

[10] = ATG_NF_kB_CIS: Attagene CIS-FACTORIAL HepG2 Assay for human Nuclear Factor Kappa B (NF-kB) (AID 2282991); settings: HepG2 Attagene cis-factorial NF-kB reporter mRNA; actives raise or lower the signal
Summary of the method: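 HepG2, transient multi-reporter transfection, cis promoter elements (endogenous TFs). 24 h exposure. Total RNA → RT → PCR → 6-FAM label → HpaI → CE. Gain/loss vs DMSO.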

[11] = ATG_NRF2_ARE_CIS: Attagene CIS-FACTORIAL HepG2 Assay for human Nuclear Factor Erythroid 2 Related Factor 2 (NFR2) response to Antioxidant Response Elements (ARE) (AID 2282992); settings: HepG2 Attagene ARE/NRF2 reporter, transcription factor activity; actives raise or lower the signal
Summary of the method: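 Transient MRTU transfection of HepG2; 24 h compound exposure; TriZol RNA, RT with oligo(dT), PCR, 6-FAM primer extension, HpaI cut, CE. Bidirectional fit vs DMSO.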

[12] = ATG_Oct_MLP_CIS: Attagene CIS-FACTORIAL HepG2 Assay for human Octamer-Binding Transcription Factor (Oct) (AID 2282993); settings: HepG2 Attagene cis-factorial Oct reporter, mRNA; actives raise or lower the signal
Summary of the method: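 HepG2 cells transiently transfected with cis-element-driven reporter transcription units (endogenous TF activity); 24 h compound exposure. Reporter mRNA quantified by RT-PCR, 6-FAM labelling, HpaI digestion and capillary electrophoresis; bidirectional fit versus DMSO baseline.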

[13] = target: Cellular tumor antigen p53 (Homo sapiens) (UniProt P04637); assay: ATG_p53_CIS: Attagene CIS-FACTORIAL HepG2 Assay for human p53 Transcription Factor (AID 2282994); settings: HepG2 p53 cis-element reporter, Attagene mRNA; actives raise or lower the signal
Chain of Cellular tumor antigen p53 (Homo sapiens) (P04637 whole entry, looked up): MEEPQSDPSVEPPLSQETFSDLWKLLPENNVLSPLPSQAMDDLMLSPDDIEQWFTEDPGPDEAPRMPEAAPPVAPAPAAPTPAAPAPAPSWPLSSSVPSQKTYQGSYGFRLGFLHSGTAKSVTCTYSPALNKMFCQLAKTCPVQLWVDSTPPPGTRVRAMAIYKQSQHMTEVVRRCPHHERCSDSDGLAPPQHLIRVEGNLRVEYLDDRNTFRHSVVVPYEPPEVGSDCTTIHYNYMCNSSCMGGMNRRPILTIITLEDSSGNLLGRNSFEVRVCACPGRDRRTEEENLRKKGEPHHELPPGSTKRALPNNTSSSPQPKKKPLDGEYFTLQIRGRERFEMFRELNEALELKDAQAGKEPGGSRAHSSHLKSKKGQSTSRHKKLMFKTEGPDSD
Summary of the method: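 HepG2, transient MRTU transfection (cis promoter elements, endogenous TFs); 24 h dosing; RNA isolation, RT-PCR, 6-FAM primer extension, HpaI digest, CE fluorescence; bidirectional fit vs DMSO.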

[14] = target: Bile acid receptor (Homo sapiens) (UniProt Q96RI1); assay: ATG_FXR_TRANS: Attagene TRANS-FACTORIAL HepG2 Assay for Farnesoid X Receptor (FXR) (AID 2282979; active = hit-call score of the fitted dose curve at least 0.9, where 1 is the maximum;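 also: hits raise reporter mRNA above DMSO so AC50 marks FXR activation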); settings: HepG2 Attagene TRANS FXR-GAL4 reporter transcription
Chain of Bile acid receptor (Homo sapiens) (Q96RI1 whole entry, looked up, the tested form may be a part): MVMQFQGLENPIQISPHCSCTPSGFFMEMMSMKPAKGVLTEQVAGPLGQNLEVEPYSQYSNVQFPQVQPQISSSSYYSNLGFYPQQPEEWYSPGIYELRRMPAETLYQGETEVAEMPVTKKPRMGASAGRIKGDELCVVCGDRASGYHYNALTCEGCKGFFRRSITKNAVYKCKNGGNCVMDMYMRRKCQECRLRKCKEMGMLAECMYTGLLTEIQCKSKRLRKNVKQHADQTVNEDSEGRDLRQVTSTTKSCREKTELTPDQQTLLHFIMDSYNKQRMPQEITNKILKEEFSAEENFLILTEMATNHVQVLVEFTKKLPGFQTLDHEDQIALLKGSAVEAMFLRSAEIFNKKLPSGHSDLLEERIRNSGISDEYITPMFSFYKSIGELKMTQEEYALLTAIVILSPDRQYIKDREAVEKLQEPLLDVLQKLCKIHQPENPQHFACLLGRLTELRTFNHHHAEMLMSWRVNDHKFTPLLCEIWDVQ
Summary of the method: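 Reporter transcripts from transfected HepG2 cells were measured 24 h after dosing, using RT-PCR with capillary electrophoresis of 6-FAM-labelled fragments. The read-out reflects activity of exogenous FXR-Gal4 chimera on GAL4-UAS units, with induction relative to DMSO.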

[15] = target: Oxysterols receptor LXR-beta (Homo sapiens) (UniProt P55055); assay: ATG_LXRb_TRANS: Attagene TRANS-FACTORIAL HepG2 Assay for human Liver X Receptor beta (LXRb) (AID 2282981; active = hit-call score of the fitted dose curve at least 0.9, where 1 is the maximum); settings: HepG2 Attagene TRANS GAL4-LXRb reporter, mRNA
Chain of Oxysterols receptor LXR-beta (Homo sapiens) (P55055 whole entry, looked up, the tested form may be a part): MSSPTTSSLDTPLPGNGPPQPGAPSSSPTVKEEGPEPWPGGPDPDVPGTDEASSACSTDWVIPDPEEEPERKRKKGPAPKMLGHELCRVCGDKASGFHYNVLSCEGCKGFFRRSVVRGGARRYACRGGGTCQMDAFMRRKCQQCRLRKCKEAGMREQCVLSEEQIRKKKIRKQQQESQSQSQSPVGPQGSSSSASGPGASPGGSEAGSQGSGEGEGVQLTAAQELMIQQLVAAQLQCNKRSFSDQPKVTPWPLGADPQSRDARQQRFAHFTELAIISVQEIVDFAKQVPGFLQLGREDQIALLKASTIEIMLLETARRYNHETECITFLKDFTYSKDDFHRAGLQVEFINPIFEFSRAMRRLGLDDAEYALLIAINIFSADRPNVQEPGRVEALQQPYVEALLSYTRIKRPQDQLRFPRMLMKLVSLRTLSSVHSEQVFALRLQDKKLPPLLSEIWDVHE
Summary of the method: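 In this TRANS format, exogenous chimeric NR-Gal4 protein activity, not endogenous factors, drives reporter expression in transfected human HepG2 cells. Exposure lasted 24 h; reporter mRNA was read by fluorescent capillary electrophoresis.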

[16] = target: Nuclear respiratory factor 1 (Homo sapiens) (UniProt Q16656); assay: ATG_NRF1_CIS: Attagene CIS-FACTORIAL HepG2 Assay for human Nuclear Respiratory Factor 1 (NRF1) Orphan Gene (AID 2282987); settings: HepG2 NRF1 cis-element reporter, Attagene multiplex; actives raise or lower the signal
Summary of the method: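 Transcriptional reporter readout, one component of a 52-endpoint multiplexed HepG2 panel. Exposure 24 h; mRNA detected via RT-PCR and fluorescent capillary electrophoresis; fitting in both directions against DMSO.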

[17] = BSK_3C_TissueFactor: BioMAP Diversity Plus: 3C Assay for Tissue Factor Biomarker Activity (AID 2282997); settings: BioMAP 3C HUVEC, tissue factor biomarker readout; actives raise or lower the signal
Summary of the method: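 Dosing of human umbilical vein endothelial cells preceded a 24 h incubation. Tissue Factor was then read by ELISA, with increases and decreases both scored relative to DMSO controls.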

[18] = BSK_3C_uPAR: BioMAP Diversity Plus: 3C Assay for Urokinase-type plasminogen activator receptor (uPAR) Biomarker Activity (AID 2282998); settings: BioMAP 3C HUVEC, uPAR biomarker ELISA; actives raise or lower the signal
Summary of the method: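 Primary human umbilical vein endothelial cells, 3C system; surface uPAR measured by ELISA 24 h after dosing. Cytotoxicity via SRB total protein in parallel cultures; bidirectional fit against DMSO.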

[19] = target: Oxysterols receptor LXR-alpha (Homo sapiens) (UniProt Q13133); assay: ATG_LXRa_TRANS: Attagene TRANS-FACTORIAL HepG2 Assay for human Liver X Receptor alpha (LXRa) (AID 2282980; active = hit-call score of the fitted dose curve at least 0.9, where 1 is the maximum); settings: HepG2 Attagene TRANS reporter, LXRa transactivation
Summary of the method: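 Chemical-induced reporter mRNA measured by RT-PCR with fluorescent labelling and capillary electrophoresis after 24 h dosing of transiently transfected HepG2 cells expressing exogenous NR-Gal4 chimeras; increases scored against DMSO baseline.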

Measured: outcome

O=S(=O)(O)c1ccc(Nc2nc(Nc3ccc(C=Cc4ccc(Nc5nc(Nc6ccc(S(=O)(=O)O)cc6)nc(N(CCO)CCO)n5)cc4S(=O)(=O)O)c(S(=O)(=O)O)c3)nc(N(CCO)CCO)n2)cc1
inactive: [1] | [2] | [3] | [4] | [5] | [6] | [7] | [8] | [9] | [10] | [11] | [12] | [13]

Cc1c(O)cccc1O
inactive: [1] | [14] | [15] | [3] | [6] | [7] | [16] | [8] | [9] | [10] | [12] | [17] | [18]

COC(OC)(C(=O)c1ccccc1)c1ccccc1
inactive: [1] | [2] | [3] | [4] | [5] | [7] | [16] | [8] | [9] | [10] | [11] | [17] | [18]

CCC(C)c1ccccc1 (stereo not given)
inactive: [2] | [14] | [19] | [15] | [3] | [4] | [5] | [7] | [16] | [8] | [9] | [10] | [11] | [12] | [13]

CCCCCCCC(=O)OCC(COC(=O)CCCCCCC)OC(=O)CCCCCCC
inactive: [2] | [14] | [19] | [15] | [4] | [6] | [7] | [8] | [9] | [12] | [13]

— PubChem BioAssay (EPA / NIEHS)
